COUP-TFII inh: blocks human COUP-TFII nuclear receptor. inhibition, % at 8.6 µM. P24468. actives 0.7% (n = 370,000). HEK293T NGFI-A luciferase reporter, luminescence. AID 686940;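 active = inhibition above a per-plate cutoff, mean inhibition of test wells between control levels plus 3 SD, cut at about 38% in these data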;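 note: cells cotransfected with COUP-TFII expression vector driving the NGFI-A reporter; 0% = median of COUP-TF2 test wells and 100% = reporter-only cells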
NCOA1 inh: human NCOA1 inhibition; Q15788; HEK293 GAL4-SRC1 luciferase reporter, luminescence; inhibition, % at 3.6 µM; actives 0.12% (n = 360,000);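 active = inhibition above the campaign mean plus 3 SD, with each screening campaign given its own cutoff, cut at about 60% in these data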;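 note: 0% = DMSO treated cells and 100% = gossypol at 36 µM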
SRC3 inh: inhibitors of human steroid receptor coactivator 3 (SRC3). Q9Y6Q9. HEK293 GAL4-SRC3 luciferase reporter, luminescence. inhibition, % at 3.6 µM. actives 0.17% (n = 360,000);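 active = inhibition above a per-campaign cutoff, the mean of all compounds plus 3 SD, cut at about 60% in these data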;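 note: 0% = DMSO-treated cells and 100% = gossypol-treated cells at 36 µM; higher means less SRC3-driven luciferase light from the GAL4 reporter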
GalR3 antagonist: human GalR3 antagonism; O60755; HEK293 GalR3-CNG cAMP membrane potential fluorescence; galR3 body fused to GalR1 C-terminus; inhibition, % at 3 µM; actives 0.44% (n = 360,000);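 active = inhibition above the screen-wide average plus 3 SD, cut at about 13% in these data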;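 note: forskolin and galanin both at EC90 stimulate the cells; cAMP rise reported by CNG channel membrane potential dye signal; 0% = forskolin plus galanin with DMSO and 100% = forskolin alone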
Target sequence (O60755 1-299 limits assumed): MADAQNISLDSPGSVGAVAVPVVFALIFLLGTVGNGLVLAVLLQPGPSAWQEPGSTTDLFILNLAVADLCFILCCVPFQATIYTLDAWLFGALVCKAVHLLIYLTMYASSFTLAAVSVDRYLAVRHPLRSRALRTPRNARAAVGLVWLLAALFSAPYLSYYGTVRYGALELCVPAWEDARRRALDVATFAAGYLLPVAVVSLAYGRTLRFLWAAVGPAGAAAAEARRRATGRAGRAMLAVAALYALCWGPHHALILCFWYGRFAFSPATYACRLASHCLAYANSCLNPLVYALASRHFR
NR5A2 inv ag: suppresses constitutive activity of human LRH-1; O00482; HEK293T StAR-luciferase reporter, LRH-1 transfected, 24 h; inhibition, % at 3.6 µM; actives 0.13% (n = 360,000);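 active = inhibition above the mean inhibition of all tested compounds plus 3 SD, cut at about 73% in these data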;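 note: 0% = DMSO wells and 100% = reporter-only cells lacking LRH-1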
SRC2 inh: inhibits human steroid receptor coactivator 2 | actives 0.17% (n = 370,000) | Q15596 | HEK293 GAL4-SRC2 luciferase reporter, luminescence | inhibition, % at 9 µM;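 active = inhibition above the mean inhibition of all tested compounds plus 3 SD, set per campaign, cut at about 52% in these data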;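 note: 0% = DMSO treated cells and 100% = cells given Gossypol at 36 µM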
VP16 Luc counter: counter-screen for COUP-TFII antagonists: inhibitors of VP16. shares compounds with COUP-TFII inh. inhibition, % at 8.5 µM. actives 25% (n = 2,500). HEK293 Gal4-VP16 luciferase reporter, luminescence; in the data active = inhibition above about 13%
COUP-TFII conf: COUP-TFII (NR2F2) inhibition, confirmation assay; inhibition, % at 8.5 µM; HEK293 NGFI-A luciferase reporter, luminescence; AID 687008; shares compounds with COUP-TFII inh; actives 45% (n = 2,500);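 active = mean inhibition over three repeats above a set limit taken from the earlier primary screen, cut at about 38% in these data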;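 note: 100% = cells given the luciferase reporter alone without the COUP-TF2 vector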
Numbers without * were called inactive; x = not tested or not shown. Only some compounds are listed: those with a hit (about 1.1% of all), similar ones and a draw of the others.

SMILES	COUP-TFII inh	NCOA1 inh	SRC3 inh	GalR3 antagonist	NR5A2 inv ag	SRC2 inh	VP16 Luc counter	COUP-TFII conf
Cn1c(SCC(=O)NCCc2ccccc2)ncc(C(=O)Nc2ccccc2)c1=O	54*	2	8	-4	28	14	4	1
O=C(NC(=S)NC1CCCc2ccccc21)c1ccco1 (stereo not drawn)	20	-17	22	-5	-4	18	x	x
N#Cc1nc(COc2cccc(Cl)c2)oc1N1CCN(c2ccccc2)CC1	x	12	5	x	16	x	x	x
Cc1ccc(-c2csc(NC(=O)CN3CCOCC3)n2)cc1	-7	0	5	-10	-3	17	x	x
COc1ccc(C(=O)OCCN2CCN(C3CN(Cc4cn(Cc5ccccc5C(F)(F)F)nn4)S(=O)(=O)C3)CC2)cc1OC (stereo not drawn)	48*	x	x	x	x	14	0	17
COc1ccc(-c2cn(-c3ccc(OC)cc3)c3[n+]2-c2ccccc2CC3)cc1	62*	47	69*	0	72	-16	12	55*
Cc1cccc(NS(=O)(=O)c2ccc(NC(=O)N3CCCCC3)cc2)c1	48*	13	30	2	23	20	2	16
O=C(Nc1cccc(C(=O)NC2CC2)c1)c1ccc(Cl)c(S(=O)(=O)N2CCOCC2)c1	11	-5	-6	3	12	-5	x	x
O=C(NC1CCCCN(Cc2ccc(Cl)cc2)C1=O)c1ccc(COc2ccccc2)cc1 (stereo not drawn)	53*	x	x	x	x	29	-1	12
OC[C@@H]1CN(Cc2ccc(-c3ccccc3)cc2)C[C@H](n2cnc3c(NCc4ccc(F)cc4)ncnc32)O1	75*	8	7	-9	29	45	2	54*
C=C1CCC2C(C)(C)CCC[C@]2(C)[C@H]1CC1=C(O)C(=O)C(CO)=CC1=O (stereo partly drawn)	55*	x	x	x	x	62*	46*	62*
Cc1ccc(-c2c[n+]3c(n2-c2ccccc2)SCC3)cc1	65*	22	42	0	29	14	0	25
O=C(CSC1=NCCS1)Nc1cccc2ccccc12	-8	12	-1	-1	4	10	x	x
COc1cc2c(cc1OC)CN1CCc3cc(OC)c(OC)cc3C1C2 (stereo not drawn)	-5	-15	0	-4	16	3	x	x
COc1ccc(CCNC(=O)C(=O)NCC2OCCN2S(=O)(=O)c2ccc(C)cc2)cc1 (stereo not drawn)	10	-12	-3	x	4	19	x	x
CN(CC(=O)Nc1cccc(F)c1)C(=O)c1cccc(S(=O)(=O)N2CCN(Cc3ccccc3)CC2)c1	26	10	9	-9	15	13	x	x
COc1ccccc1C(=O)Nc1cc(Cl)ccc1-n1cncn1	-1	-15	4	-2	14	6	x	x
Cc1ccc(C(=O)Nc2c3c(nn2C(C)(C)C)CS(=O)(=O)C3)cc1[N+](=O)[O-]	8	27	-15	-1	-1	27	x	x
O=c1ccn([C@@H]2O[C@H](CNCc3ccc(-c4cc(C(F)(F)F)ccc4Cl)o3)[C@@H](O)[C@H]2O)c(=O)[nH]1	-5	4	-3	2	-9	-22	x	x
COc1ccc(C[C@H](N)C(=O)N[C@H]2[C@@H](O)[C@H](n3cnc4c(N(C)C)ncnc43)O[C@@H]2CO)cc1	99*	94*	95*	x	102*	86*	48*	97*
CCN(CC)c1ccc(C(=O)NNC(=O)CCNC(=O)c2ccccc2)cc1	-5	-10	-28	-3	-12	10	x	x
CCOC(=O)C1CCCN(CC(O)COc2cccc(C)c2)C1 (stereo not drawn)	-4	4	14	-7	1	-30	x	x
CC(=O)N1CCSc2ccc(S(=O)(=O)Nc3cccc(C)c3)cc21	37*	17	12	-10	26	1	-5	7
O=C(CN1C(=O)C2CCCCC2C1=O)Nc1nc2ccc(F)cc2s1 (stereo not drawn)	9	-5	-13	-1	-7	0	x	x
